# Experimental data reported in the supplement of paper PMC10849652.
# The full data set covers some 8,800 targets. This sample favours those with a hit. About 0.5% of all pairs of compound and target were hits. Values without a mark were called inactive.
# How the values were obtained:
# Experiment in all cases: log2 fold change, soluble protein after heating vs DMSO (PISA); higher = thermal stabilisation; K562 lysate, 10 uM; active = over 0.2 and 3.5 SD of the protein, either way, in both replicates (recomputed)
# lapatinib = compound: CS(=O)(=O)CCNCc1ccc(-c2ccc3ncnc(Nc4ccc(OCc5cccc(F)c5)c(Cl)c4)c3c2)o1 [lapatinib]
# In short: (§1)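 Log-two fold change in thermal stability relative to solvent controls is reported from duplicates. For each sample, crude K562 extract from dounce-homogenised pellets in PBS pH 7.4 with 1 mM MgCl2, at 1 mg/mL protein, was treated with 10 μM compound for 30 min. Aliquots heated for 3 min across 48°C-58°C were pooled, brought to 0.5% NP-40 at 4°C and cleared at 21,000xg for 90 min. The supernatant was quantified by TMTpro 16plex LC-MS/MS with channel sums equalised.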
# pictilisib = compound: CS(=O)(=O)N1CCN(Cc2cc3nc(-c4cccc5[nH]ncc45)nc(N4CCOCC4)c3s2)CC1 [pictilisib]
# In short: as §1
# crizotinib = compound: C[C@@H](Oc1cc(-c2cnn(C3CCNCC3)c2)cnc1N)c1c(Cl)ccc(F)c1Cl [crizotinib]
# In short: as §1
# [1] = compound: C[C@H](C1=CC=C(C=C1)C(=O)NC2=C3C=CNC3=NC=C2)N
# In short: as §1
# duvelisib = compound: C[C@H](Nc1ncnc2nc[nH]c12)c1cc2cccc(Cl)c2c(=O)n1-c1ccccc1 [duvelisib]
# In short: as §1
# gandotinib = compound: Cc1cc(Nc2cc(CN3CCOCC3)c3nc(C)c(Cc4ccc(Cl)cc4F)n3n2)n[nH]1 [gandotinib]
# In short: as §1
# tozasertib = compound: Cc1cc(Nc2cc(N3CCN(C)CC3)nc(Sc3ccc(NC(=O)C4CC4)cc3)n2)n[nH]1 [tozasertib]
# In short: as §1
# doramapimod = compound: Cc1ccc(-n2nc(C(C)(C)C)cc2NC(=O)Nc2ccc(OCCN3CCOCC3)c3ccccc23)cc1 [doramapimod]
# In short: as §1
# bafetinib = compound: Cc1ccc(NC(=O)c2ccc(CN3CC[C@H](N(C)C)C3)c(C(F)(F)F)c2)cc1Nc1nccc(-c2cncnc2)n1 [bafetinib]
# In short: as §1
# [2] = compound: Cc1cccc(CC(=O)N2CCc3c2ccc(-c2cn(C)c4ncnc(N)c24)c3F)n1
# In short: as §1
# UniProt Q6UX07, sequence (Q6UX07 whole entry, looked up): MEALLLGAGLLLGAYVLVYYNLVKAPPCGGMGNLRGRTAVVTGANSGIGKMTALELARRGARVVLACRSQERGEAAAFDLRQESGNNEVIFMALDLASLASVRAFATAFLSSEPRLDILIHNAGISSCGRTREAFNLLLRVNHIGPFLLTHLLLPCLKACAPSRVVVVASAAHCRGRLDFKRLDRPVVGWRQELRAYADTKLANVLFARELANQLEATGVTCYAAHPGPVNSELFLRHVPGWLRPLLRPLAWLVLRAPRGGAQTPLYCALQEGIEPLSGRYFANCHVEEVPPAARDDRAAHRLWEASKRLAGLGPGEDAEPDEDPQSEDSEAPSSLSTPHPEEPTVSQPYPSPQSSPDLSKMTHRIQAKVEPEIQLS
# UniProt Q7Z460, sequence (Q7Z460 whole entry, looked up): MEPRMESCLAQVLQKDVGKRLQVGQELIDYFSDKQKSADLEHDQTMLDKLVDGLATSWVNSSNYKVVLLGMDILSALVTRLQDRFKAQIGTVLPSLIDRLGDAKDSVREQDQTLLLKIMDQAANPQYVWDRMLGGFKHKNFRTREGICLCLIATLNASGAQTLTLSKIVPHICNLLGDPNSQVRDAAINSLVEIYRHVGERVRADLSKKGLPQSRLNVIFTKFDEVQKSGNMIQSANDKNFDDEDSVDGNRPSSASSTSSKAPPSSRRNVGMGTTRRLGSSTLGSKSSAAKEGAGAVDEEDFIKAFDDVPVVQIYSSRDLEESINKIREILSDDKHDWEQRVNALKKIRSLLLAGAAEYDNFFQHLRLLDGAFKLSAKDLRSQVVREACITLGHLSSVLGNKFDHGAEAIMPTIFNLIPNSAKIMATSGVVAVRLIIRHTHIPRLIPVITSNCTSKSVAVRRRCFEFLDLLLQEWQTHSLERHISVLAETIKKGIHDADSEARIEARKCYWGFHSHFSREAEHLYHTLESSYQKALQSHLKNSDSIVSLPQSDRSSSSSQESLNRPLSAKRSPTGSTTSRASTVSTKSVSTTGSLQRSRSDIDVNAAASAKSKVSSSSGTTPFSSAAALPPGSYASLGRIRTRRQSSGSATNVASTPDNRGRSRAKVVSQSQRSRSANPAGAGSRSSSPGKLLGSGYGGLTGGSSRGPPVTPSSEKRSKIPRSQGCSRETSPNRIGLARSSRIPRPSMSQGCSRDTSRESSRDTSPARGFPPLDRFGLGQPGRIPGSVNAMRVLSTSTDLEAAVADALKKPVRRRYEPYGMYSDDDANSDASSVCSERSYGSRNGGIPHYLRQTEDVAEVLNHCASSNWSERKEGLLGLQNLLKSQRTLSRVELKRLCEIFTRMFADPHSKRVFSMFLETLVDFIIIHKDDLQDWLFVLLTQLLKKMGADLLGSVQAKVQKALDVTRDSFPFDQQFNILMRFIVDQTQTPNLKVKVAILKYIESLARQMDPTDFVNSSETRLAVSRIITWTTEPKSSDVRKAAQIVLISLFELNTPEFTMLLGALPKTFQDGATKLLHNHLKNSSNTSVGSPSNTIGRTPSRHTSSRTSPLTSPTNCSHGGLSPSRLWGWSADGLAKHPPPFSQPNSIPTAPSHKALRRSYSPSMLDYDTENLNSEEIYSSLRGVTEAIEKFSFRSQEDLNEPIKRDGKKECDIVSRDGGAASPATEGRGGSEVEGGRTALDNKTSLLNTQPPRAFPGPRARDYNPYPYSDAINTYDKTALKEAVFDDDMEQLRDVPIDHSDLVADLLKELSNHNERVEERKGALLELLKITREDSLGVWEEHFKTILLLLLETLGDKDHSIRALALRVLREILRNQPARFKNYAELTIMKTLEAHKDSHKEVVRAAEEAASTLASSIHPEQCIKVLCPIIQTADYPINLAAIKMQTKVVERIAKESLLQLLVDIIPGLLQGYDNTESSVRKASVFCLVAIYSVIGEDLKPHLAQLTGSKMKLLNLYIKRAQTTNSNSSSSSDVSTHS
# UniProt Q1MSJ5, sequence (Q1MSJ5 whole entry, looked up): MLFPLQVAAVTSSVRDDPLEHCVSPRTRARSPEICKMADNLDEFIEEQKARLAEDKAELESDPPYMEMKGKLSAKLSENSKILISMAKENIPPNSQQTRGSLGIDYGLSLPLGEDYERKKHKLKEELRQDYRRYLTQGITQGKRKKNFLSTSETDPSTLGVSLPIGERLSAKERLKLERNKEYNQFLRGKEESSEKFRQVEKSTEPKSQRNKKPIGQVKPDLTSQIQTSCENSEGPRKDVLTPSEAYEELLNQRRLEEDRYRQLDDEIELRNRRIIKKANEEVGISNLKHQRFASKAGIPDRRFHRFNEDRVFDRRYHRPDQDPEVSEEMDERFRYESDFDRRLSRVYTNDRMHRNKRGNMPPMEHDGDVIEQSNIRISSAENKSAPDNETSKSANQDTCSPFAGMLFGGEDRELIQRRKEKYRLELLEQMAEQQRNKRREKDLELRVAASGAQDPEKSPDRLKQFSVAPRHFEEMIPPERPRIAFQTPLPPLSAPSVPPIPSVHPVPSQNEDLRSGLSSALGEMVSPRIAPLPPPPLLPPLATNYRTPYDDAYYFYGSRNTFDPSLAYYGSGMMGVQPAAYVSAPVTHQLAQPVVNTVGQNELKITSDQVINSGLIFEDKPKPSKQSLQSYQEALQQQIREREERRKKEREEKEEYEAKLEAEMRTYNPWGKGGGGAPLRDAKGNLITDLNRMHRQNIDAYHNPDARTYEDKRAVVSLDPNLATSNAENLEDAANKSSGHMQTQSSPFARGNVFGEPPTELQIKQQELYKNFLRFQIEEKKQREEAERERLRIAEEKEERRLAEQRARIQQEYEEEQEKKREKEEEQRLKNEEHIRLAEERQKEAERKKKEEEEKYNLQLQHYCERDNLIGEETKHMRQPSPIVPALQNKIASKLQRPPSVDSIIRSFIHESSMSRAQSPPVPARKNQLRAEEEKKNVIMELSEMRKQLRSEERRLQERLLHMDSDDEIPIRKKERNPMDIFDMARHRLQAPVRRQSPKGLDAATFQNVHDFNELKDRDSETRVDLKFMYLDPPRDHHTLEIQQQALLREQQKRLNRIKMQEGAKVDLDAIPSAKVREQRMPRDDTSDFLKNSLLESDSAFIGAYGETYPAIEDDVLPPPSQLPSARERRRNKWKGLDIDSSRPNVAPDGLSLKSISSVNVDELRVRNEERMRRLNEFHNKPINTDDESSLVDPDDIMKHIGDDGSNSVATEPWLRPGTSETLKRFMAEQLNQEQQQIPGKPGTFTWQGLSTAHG
# UniProt P51790, sequence (P51790 whole entry, looked up): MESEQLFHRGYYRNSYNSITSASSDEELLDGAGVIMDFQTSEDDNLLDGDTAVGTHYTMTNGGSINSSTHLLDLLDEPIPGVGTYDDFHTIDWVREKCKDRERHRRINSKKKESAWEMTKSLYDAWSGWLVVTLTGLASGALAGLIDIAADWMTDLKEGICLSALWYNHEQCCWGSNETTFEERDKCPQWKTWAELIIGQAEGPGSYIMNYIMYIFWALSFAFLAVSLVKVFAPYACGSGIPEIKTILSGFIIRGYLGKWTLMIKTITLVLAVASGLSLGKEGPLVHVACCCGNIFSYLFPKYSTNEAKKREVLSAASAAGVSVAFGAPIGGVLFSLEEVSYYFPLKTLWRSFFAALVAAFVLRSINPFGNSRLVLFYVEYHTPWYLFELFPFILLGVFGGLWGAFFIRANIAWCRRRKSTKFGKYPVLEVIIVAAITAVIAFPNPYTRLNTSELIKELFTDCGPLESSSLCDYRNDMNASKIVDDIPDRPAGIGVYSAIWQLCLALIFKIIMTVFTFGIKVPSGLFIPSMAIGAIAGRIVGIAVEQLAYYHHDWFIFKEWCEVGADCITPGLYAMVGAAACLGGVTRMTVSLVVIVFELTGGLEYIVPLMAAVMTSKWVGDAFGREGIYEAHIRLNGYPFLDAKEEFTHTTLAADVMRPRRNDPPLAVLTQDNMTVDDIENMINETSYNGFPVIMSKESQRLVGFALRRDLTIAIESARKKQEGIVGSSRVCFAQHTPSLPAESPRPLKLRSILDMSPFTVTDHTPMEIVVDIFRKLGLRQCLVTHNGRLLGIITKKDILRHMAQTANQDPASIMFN
# UniProt Q15398, sequence (Q15398 whole entry, looked up): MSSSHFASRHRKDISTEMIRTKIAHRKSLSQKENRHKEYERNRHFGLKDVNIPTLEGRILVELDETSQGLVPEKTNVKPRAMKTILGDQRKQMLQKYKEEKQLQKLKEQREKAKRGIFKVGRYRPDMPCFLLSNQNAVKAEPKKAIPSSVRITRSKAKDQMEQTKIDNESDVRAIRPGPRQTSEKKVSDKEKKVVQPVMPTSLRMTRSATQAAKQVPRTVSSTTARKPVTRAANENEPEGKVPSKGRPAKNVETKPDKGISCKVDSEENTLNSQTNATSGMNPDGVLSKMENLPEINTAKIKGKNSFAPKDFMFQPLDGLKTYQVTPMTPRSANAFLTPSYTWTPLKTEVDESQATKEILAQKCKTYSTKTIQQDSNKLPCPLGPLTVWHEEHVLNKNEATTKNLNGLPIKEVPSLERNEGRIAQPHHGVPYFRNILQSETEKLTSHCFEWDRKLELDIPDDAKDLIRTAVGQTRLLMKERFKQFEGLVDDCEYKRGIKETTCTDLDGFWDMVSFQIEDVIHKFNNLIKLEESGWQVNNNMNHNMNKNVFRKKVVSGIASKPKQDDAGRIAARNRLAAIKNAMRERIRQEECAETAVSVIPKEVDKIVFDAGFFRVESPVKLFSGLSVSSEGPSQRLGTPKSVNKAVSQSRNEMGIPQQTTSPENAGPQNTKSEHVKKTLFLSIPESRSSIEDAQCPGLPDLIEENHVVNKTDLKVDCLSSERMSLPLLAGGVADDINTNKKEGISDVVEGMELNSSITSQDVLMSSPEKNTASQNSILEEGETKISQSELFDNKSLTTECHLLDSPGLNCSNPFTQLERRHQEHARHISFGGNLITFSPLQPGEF
# UniProt Q5RI15, sequence (Q5RI15 whole entry, looked up): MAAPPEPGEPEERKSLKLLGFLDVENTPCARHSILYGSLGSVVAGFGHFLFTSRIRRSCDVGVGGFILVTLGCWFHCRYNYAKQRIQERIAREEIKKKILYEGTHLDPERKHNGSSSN
Target,log2 fold change (lapatinib),log2 fold change (pictilisib),log2 fold change (crizotinib),log2 fold change [1],log2 fold change (duvelisib),log2 fold change (gandotinib),log2 fold change (tozasertib),log2 fold change (doramapimod),log2 fold change (bafetinib),log2 fold change [2]
CSPP1 (UniProt Q1MSJ5),-0.103,-0.176,0.013,0.031,-0.089,0.056,-0.04,0.018,-0.013,-0.002
CYP4V2 (UniProt Q6ZWL3),0.049,-0.441 (active),0.12,–,0.031,–,–,0.027,0.177,–
DNM2 (UniProt P50570),-0.003,0.022,-0.013,0.021,-0.007,-0.076,0.001,0.033,-0.011,0.035
CSNK1E (UniProt P49674),-0.026,0.103,0.004,0.135,-0.016,-0.134,-0.065,0.003,-0.024,-0.061
DONSON (UniProt Q9NYP3),-0.012,-0.019,-0.012,-0.32,0.007,0.196,–,0.07,-0.033,-0.157
DHRS13 (UniProt Q6UX07),0.048,-0.052,-0.048,–,0.185,–,–,0.087,-0.113,–
DCP2 (UniProt Q8IU60),-0.027,0.011,0.038,0.021,-0.011,-0.148,0.018,0.01,-0.062,-0.041
"CLUH, A0A494C0R8",-0.052,–,-0.019,0.557 (active),0.154,-0.108,-0.025,-0.026,-0.091,-0.14
CLCN3 (UniProt P51790),0.004,–,0.014,-0.09,-0.017,-0.106,-0.008,0.033,-0.004,0.13
CRLS1 (UniProt Q9UJA2),-0.003,-0.107,-0.086,0.084,–,-0.105,–,-0.062,-0.437,-0.176
DNAH5 (UniProt Q8TE73),0.043,-0.005,–,-0.422 (active),-0.051,0.181,–,–,-0.047,0.175
DLGAP5 (UniProt Q15398),0.02,0,-0.016,-0.029,-0.005,0.049,-0.014,0.001,-0.008,0.04
CLASP1 (UniProt Q7Z460),0,–,-0.051,-0.09,-0.003,0.188,0.004,0.03,-0.042,0.185
CNTN4 (UniProt Q8IWV2),-0.052,-0.066,-0.268,-0.432,–,0.545,-0.182,-0.067,-0.145,0.484
COX20 isoform 2 (UniProt Q5RI15),0.016,0.186,0.054,0.455 (active),-0.007,-0.144,-0.053,-0.036,0.144,-0.273
CLP1 (UniProt Q92989),-0.003,–,-0.041,-0.12,-0.056,0.008,0.004,0.032,0.01,0.047
